Data: PubChem BioAssay (NCATS)
Results filed as inconclusive are left out. Values without a mark were called inactive. The source made the active and inactive calls. Calls come from the whole dose curve; as a rule, active = well fitted inhibition curve with a large enough effect; inconclusive = small, poorly fitted or top-dose-only effect; inactive = flat fitted curve, though single readings scatter.

Assay: P-glycoprotein substrates identified in KB-8-5-11 adenocarcinoma cell line, qHTS therapeutic library screen (AID 1346987); note: nearly all actives have a fitted effect of over 65% in size
Details: KB-8-5-11 (P-gp overexpressing) viability, CellTiter-Glo, 72 h; series mostly up to 44.5 µM; activity change, negative = cytotoxicity: at the top concentration
In short: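 Compounds are pinned in dose-response onto KB-8-5-11 cells (500 cells/well, colchicine-free medium) and left 72 h at 37 degree C. CellTiter-Glo luminescence then yields AC50 values.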
% is set by controls: 0 for no effect and ±100 for the full control effect; potency is the fitted concentration of half-maximal effect.

| Compound | activity change, negative = cytotoxicity | outcome | Potency |
| --- | --- | --- | --- |
| CC1(O)CC(O)C2(O)C=COC(O[C@@H]3O[C@H](CO)[C@@H](O)[C@H](O)[C@H]3O)C12 (stereo partly drawn) | 5.69% | – | – |
| Cc1c(F)cc(C(=O)NC2CC2)cc1-c1c(F)cn2c(C(C)(C)C)nnc2c1F | -12.4% | – | – |
| CC(C)(C)NCCCNC(=O)c1cccc(Br)c1 | 3.58% | – | – |
| CC1=C(C(=O)O)/C(=C\CO[C@@H]2O[C@H](CO)[C@@H](O)[C@H](O)[C@H]2O)C(OC(=O)/C=C/c2ccc(O)cc2)C1 (stereo partly drawn) | – | inactive [at 17.3 µM] | – |
| COC(=O)C12CCC(C)C(C)C1C1=CCC3C4(C)CCC(OC(C)=O)C(C)(C)C4CCC3(C)C1(C)CC2 (stereo not drawn) | 0.509% [at 17.3 µM] | – | – |
| CC1=CCC2C(C)(C)CCC[C@]2(C)[C@@]12CC[C@](C)(CC(=O)O)O2 (stereo partly drawn) | -8.53% | – | – |
| C=C1OC2CC(C(=O)O)C=CC2NC1=O (stereo not drawn) | – | inactive | – |
| O=C(OC[C@H]1O[C@H](O[C@]2(CO)O[C@H](CO)[C@@H](O)[C@@H]2O)[C@H](O)[C@@H](O)[C@@H]1O)c1ccccc1 | – | inactive [at 17.3 µM] | – |
| CC(C)C(N)C(=O)OCCOCn1cnc2c(=O)[nH]c(N)nc21 (stereo not drawn) | -5.91% | – | – |
| C[C@@H]1C(=O)OC[C@H]2C(C(=O)O)=C[C@@H]3CC(C)(C)C[C@]312 | 1.48% | – | – |
| Cc1oc2ccccc2c1CNC(=O)NCc1cccs1 | -6.09% | – | – |
| CC1(C)CC[C@]2(C(=O)O[C@@H]3O[C@H](CO)[C@@H](O)[C@H](O)[C@H]3O)CC[C@]3(C)C(=CCC4[C@@]5(C)CC[C@H](O[C@@H]6O[C@H](C(=O)O)[C@@H](O)[C@H](O)[C@H]6O)C(C)(C)C5CC[C@]43C)C2C1 (stereo partly drawn) | – | inactive [at 9.29 µM] | – |
| COc1ccc(C2(O)CCC(N3CC[C@@H](NC(=O)CNC(=O)c4cccc(C(F)(F)F)c4)C3)CC2)cn1 (stereo partly drawn) | -12.2% | – | – |
| C=C1CCCC2(C)CC3(OC)OC(=O)C(C)=C3CC12 (stereo not drawn) | -1.64% | – | – |
| CC12CCC(C(OC3OC(COC4OCC(O)(CO)C4O)C(O)C(O)C3O)C1)C(C)(C)O2 (stereo not drawn) | – | inactive [at 17.3 µM] | – |
| O=C(O)c1cc(I)ccc1NC(=O)[C@H](Cc1ccccc1)NCc1ccccc1 | 6.68% | – | – |
| COc1ccc(-c2c(-c3cc(C(=O)O)ccn3)ncn2C)cc1 | – | inactive | – |
| OC[C@@]1(O)CO[C@@H](OC[C@H]2O[C@@H](Oc3c[nH]c4ccccc34)[C@H](O)[C@@H](O)[C@@H]2O)[C@@H]1O | -15.8% [at 17.3 µM] | – | – |
| COc1cc2c(cc1OC)-c1[nH]nc(Nc3cccc(F)c3)c1C2 | – | – | 92 nM (active) |

| Compound | activity change, negative = cytotoxicity | outcome | Potency |
| --- | --- | --- | --- |
| Cc1ccc(C(=O)N(CCCN)C(c2nc3cc(Cl)ccc3c(=O)n2Cc2ccccc2)C(C)C)cc1 (stereo not drawn) | – | – | 517 nM (active) |
| COc1ccccc1NC(=O)OCC1CCN(C(=O)OC(C)(C)C)CC1 | -19.3% | – | – |
| CC(C)=CCC[C@](C)(O)[C@H]1CC[C@]2(C)[C@@H]1[C@H](O)CC1[C@@]3(C)CC[C@H](O)C(C)(C)[C@@H]3[C@@H](O[C@@H]3O[C@H](CO)[C@@H](O)[C@H](O)[C@H]3O[C@@H]3O[C@H](CO)[C@@H](O)[C@H](O)[C@H]3O)C[C@]12C (stereo partly drawn) | – | inactive [at 17.3 µM] | – |
| COc1cc(N2CCC(N3CCN(C)CC3)CC2)ccc1Nc1ncc(Cl)c(-c2c[nH]c3ccccc23)n1 | – | – | 517 nM (active) |
| O=C(O)Cc1ccc2oc(-c3ccc(NC(=O)/C=C/c4ccc(Br)cc4)c(F)c3)nc2c1 | -7.12% | – | – |
| CC(C)S(=O)(=O)N[C@H]1CCOC[C@@H]1c1ccc(-c2ccc(C#N)s2)cc1 | -13.4% | – | – |
| COC1CC(OC2CCC3(C)C(=CCC4C3C(OC(C)=O)C(OC(=O)/C=C/c3ccccc3)C3(C)C(C(C)O)CCC43O)C2)OC(C)C1OC1CC(OC)C(OC2OC(C)C(OC3OC(CO)C(O)C(O)C3O)C(OC)C2O)C(C)O1 (stereo not drawn) | – | inactive [at 9.29 µM] | – |
| NC(=O)c1cccc(-c2cc(OC(=O)NC3CCCCC3)ccc2O)c1 | -7.82% | – | – |
| CC(=O)CCC1=C(C)C(O[C@@H]2O[C@H](CO)[C@@H](O)[C@H](O)[C@H]2O)C(O)CC1(C)C (stereo partly drawn) | – | inactive | – |
| COc1ccc(CC2NCCc3c2[nH]c2ccc(C)cc32)cc1OC (stereo not drawn) | -20.8% | – | – |
| CC1CC(=O)C2=C(CCC3(O)C(O)c4c(O)cccc4C(=O)C23O)C1 (stereo not drawn) | 6.09% | – | – |
| NCc1c[nH]c(=S)n1[C@@H]1CCc2c(F)cc(F)cc2C1 | 6.67% | – | – |
| Nc1nc(-n2cc(C(=O)O)c(=O)c3cc(F)c(N4CC(O)C4)c(Cl)c32)c(F)cc1F | -8.8% | – | – |
| Cc1ccc(C(=O)N(CCCN)C(c2oc3cc(Cl)ccc3c(=O)c2Cc2ccccc2)C(C)C)cc1 (stereo not drawn) | – | – | 517 nM (active) |
| Cc1cc(OCc2nnc(SC3CCCC3)n2-c2cccnc2)ccc1-c1ccc(S(C)(=O)=O)cc1 | – | – | 2910 nM (active) |
| O=C(/C=C\c1ccc(O)cc1)N[C@@H](Cc1ccc(O)cc1)C(=O)O | 1.87% | – | – |
| COc1ccc(-c2ccc(-c3cn(C(=O)N4CCCCC4c4ccccc4)nn3)cc2)cc1 (stereo not drawn) | -26.2% | – | – |
| CNC12CC3C[C@@](C)(C1)C[C@](C)(C3)C2 | 0.034% | – | – |
| CC(O)/C=C/C1(O)C(C)C(O[C@@H]2O[C@H](CO)[C@@H](O)[C@H](O)[C@H]2O)C(O)CC1(C)C (stereo partly drawn) | – | inactive [at 17.3 µM] | – |
